# Source: PubChem
# In the library only some 3.9% were active in any assay of this set; here they are far more common.
# DUSP3 inh: inhibitors of human VHR1 phosphatase (DUSP3); P51452; recombinant VHR phosphatase, pNPP absorbance; inhibition, % at 13.3 µM; 290,000 compounds, 0.52% hits; in the data active = inhibition above about 50%
# Target sequence (P51452 whole entry, looked up): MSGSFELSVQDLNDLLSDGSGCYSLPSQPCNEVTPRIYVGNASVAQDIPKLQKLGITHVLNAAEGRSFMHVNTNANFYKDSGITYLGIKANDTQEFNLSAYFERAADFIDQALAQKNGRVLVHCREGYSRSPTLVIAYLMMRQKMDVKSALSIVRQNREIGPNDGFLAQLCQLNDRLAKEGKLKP
# BoNT-F LC inh: blocks Botulinum neurotoxin F light chain protease; Multiplex microsphere protease cleavage assay, flow cytometry; inhibition, % at 10 µM; 360,000 compounds, 0.22% hits; AID 588497; in the data active = inhibition above about 35%, passing the limit was not always enough; inconclusive = no clear call, values can overlap the other calls; also: plate controls were buffer without enzyme for full effect and enzyme alone for no effect
# Anthrax LF prot: inhibitors of Bacillus anthracis lethal factor protease; multiplex microsphere protease cleavage assay, LF; inhibition, % at 10 µM; 360,000 compounds, 0.12% hits; also: plate controls were buffer without enzyme for full effect and enzyme alone for no effect
# SARS 3CLpro inh: SARS-CoV 3CLpro protease inhibition. recombinant SARS-CoV 3CLpro, quenched FRET peptide cleavage. inhibition, % at 6 µM. P0C6X7. 290,000 compounds, 0.14% hits; in the data active = inhibition above about 12%
# BoNT A protease: blocks Botulinum neurotoxin A light chain protease | multiplex microsphere protease substrate cleavage, flow cytometry | 360,000 compounds, 0.17% hits | inhibition, % at 10 µM | AID 588499; also: plate controls were buffer without enzyme for full effect and enzyme alone for no effect
# Autofluor counter: flagged as autofluorescent in microsphere protease counterscreen; compound autofluorescence counterscreen, microsphere flow cytometry; hits give high values; fluorescence intensity (concentration not given with the values); 360,000 compounds, 3.1% hits; in the data active = fluorescence intensity above about 16000; inconclusive = no clear call, values can overlap the other calls
# An asterisk follows results filed as active; ? = inconclusive; . = not tested or not shown. Rule as the data show it, unless noted: active = inhibition above about 30%; inconclusive = no clear call, values can overlap the other calls; inactive = below that.
SMILES,DUSP3 inh,BoNT-F LC inh,Anthrax LF prot,SARS 3CLpro inh,BoNT A protease,Autofluor counter
Cc1c(Cl)cccc1NC(=O)CCC(=O)NNC(=O)c1ccccc1Cl,15,-4,0,-3,?,17035*
CN1CCc2c(sc3c2C(=O)NC(c2ccco2)N3)C1 (stereo not drawn),-9,-7,-2,-2,6,18769*
CN1CCC(n2nccc2N)CC1,27,-11,1,1,0,4630
CCOC(=O)C(C)Sc1ncnc2nc[nH]c12 (stereo not drawn),13,-3,-3,3,?,24038*
CCOc1ccc(-c2nnc(SCC(=O)Nc3ccc4c(c3)c3ccccc3n4CC)n2N)cc1,13,-2,0,-3,-1,16867*
CCOC(=O)C1CCN(C(=O)CCNC(=O)c2cc(OC)c(OC)c(OC)c2)CC1,4,-1,-4,-1,-1,16426*
COc1cccc(N2CCN(CC(=O)Nc3ccccc3C(=O)NCc3ccccc3)CC2)c1,.,-6,-2,.,-2,8076
COc1ccc(Cl)cc1N1C(=NC(=O)C2CCCCC2)SC2CS(=O)(=O)CC21 (stereo not drawn),2,-6,-1,4,0,6306
CCC(C)(C)NC(=O)CN(C(=O)CCC(=O)Nc1nccs1)c1ccc2c(c1)OCCO2,76,-2,1,-9,2,4752
Cc1nn(Cc2c(F)c(F)c(F)c(F)c2F)c(C)c1NC(=O)c1nn(C)cc1[N+](=O)[O-],19,1,1,0,?,22913*
CC1=C(C(=O)OC2CCCCCC2)C(c2ccc(C)o2)C2=C(CCCC2=O)N1 (stereo not drawn),-9,-12,-5,-3,-1,9556
O=C(Nc1ccc(Cl)c(C(F)(F)F)c1)C1Cc2c(-c3ccccc3)ccnc2O1 (stereo not drawn),.,-1,4,.,0,3655
CCC(=O)Nc1ccccc1C(=O)OCC(=O)c1ccc2ccccc2c1,-4,-1,-4,3,-1,23453*
c1ccc(N2CCN(c3ccccc3)C2c2cccs2)cc1,-1,-7,-2,1,-1,22528*
Cc1ccc(C(=O)c2c(C)oc3c2C(=O)C(=O)c2ccccc2-3)cc1,9,11,18,1,20,2292
CC(=O)c1ccc(Nc2nc(C(N)COCc3ccccc3)cs2)cc1 (stereo not drawn),.,-1,-6,.,1,3382
Cc1cccc(Cn2cc(/C=C/[N+](=O)[O-])c3ccccc32)c1,10,20,15,4,28,8917
CC(=O)OCCn1c2nc(=O)[nH]c(=O)c-2nc2cc(C)c(C)cc21,9,42*,-10,-5,8,2682
COc1ccccc1C(O)c1ncc(-c2cccc3ccccc23)[nH]1 (stereo not drawn),.,-8,-1,.,0,2808
COCc1cccc(-c2csc(C(O)c3ccccc3)n2)c1 (stereo not drawn),.,-5,-4,.,0,2935
CC(C)N(C(=O)Cn1c(SCC(=O)Nc2nccs2)nc2ccccc21)C(C)C,9,-2,10,-2,0,9243
CN(c1ccccc1)C(c1ccc(F)cc1)c1nnnn1C1CCCC1 (stereo not drawn),-15,-8,-5,2,?,23833*
COC(=O)COc1ccc(S(=O)(=O)Nc2ccccc2SC)cc1,0,-6,-2,3,?,23132*
COc1ccc(-c2cc(C(=O)N3CCN(C(c4ccccc4)c4ccccc4)CC3)no2)cc1,4,-9,-5,-9,-1,11566
O=C(CCCCCn1c(=S)[nH]c2ccccc2c1=O)N1CCC2(CC1)OCCO2,8,8,1,-1,3,21724*
SMILES,DUSP3 inh,BoNT-F LC inh,Anthrax LF prot,SARS 3CLpro inh,BoNT A protease,Autofluor counter
COc1ccc(-c2cn(Cc3ccc(C)cc3)nn2)cc1,-10,-4,-3,6,-1,3857
O=C(c1cc2cc(Br)ccc2oc1=O)N1CCN(c2ccccn2)CC1,1,0,-3,2,0,16477*
COc1ccccc1-c1ccc(SCc2cccc(F)c2)nn1,26,-4,-9,4,0,4559
Cn1c(=O)c2c(nc(CN3CCC(Cc4ccccc4)CC3)n2CCN2CCOCC2)n(C)c1=O,21,-3,-3,3,-2,27251*
CCCSc1nc(NCc2ccco2)c2c3c(sc2n1)COC(C)(C)C3,1,-8,-5,3,-2,17467*
CCn1c(SCC(=O)Nc2cccc(OC)c2)nnc1-c1ccc(Cl)cc1,21,3,3,2,?,21821*
Cc1ccc(N(Cc2ccccc2F)S(C)(=O)=O)cc1C,25,-7,-2,10,0,11340
O=S(Cc1ccc(Cl)cc1)CC(O)(c1ccccc1)c1ccccc1 (stereo not drawn),3,-1,11,8,-1,10823
COCCn1c(SCC(=O)NCc2cccs2)nnc1-c1ccc(OC)cc1,32,0,0,-3,0,9387
O=C(CN1C(=O)C(=O)N(Cc2ccco2)C1=O)Nc1ccccc1,.,4,-6,.,-1,3455
Cc1ccc(Cl)cc1N1CCN(C(=O)CSc2nnc3n2C(C)(C)Cc2ccccc2-3)CC1,8,-7,-6,-10,-2,9334
O=C(O)c1ccc(-c2cccc(Cl)c2)o1,.,3,0,-3,?,23409*
COc1ccc(C(=O)NCCc2nnc(SCC(=O)Nc3ccccc3C(C)C)n2C)cc1,27,0,-3,3,0,20025*
CC(C)CCNC(=O)CN(CCCN1CCOCC1)C(=O)Cn1nnc(-c2ccc(F)cc2)n1,23,5,1,1,4,22173*
Cc1nn(-c2ccccc2)cc1/C=N/O,21,-2,-9,-6,0,5979
Cn1c(C(C(=O)NCC2CCCO2)N(C(=O)Cn2nnc3ccccc32)C2CCCCC2)nc2ccccc21 (stereo not drawn),11,-1,0,1,-2,21506*
O=C(CN1C(=O)NC2(CCCC2)C1=O)OCc1c(F)cccc1Cl,.,4,-1,.,-2,7085
CN(C)S(=O)(=O)c1ccc(C(=O)N2CCN(S(=O)(=O)c3cccs3)CC2)cc1,26,-3,1,-1,-1,4076
COC(=O)c1ccc(COc2ccc(Cl)cc2)o1,1,-2,-6,0,1,3301
COc1ccc(OC)c(/C=N/NC(=O)CCc2c(C)n[nH]c2C)c1,9,40*,12,6,6,3807
Cn1c(=O)oc2cc(S(=O)(=O)NCCC(=O)N3CCc4ccccc43)ccc21,15,6,-2,2,?,21642*
